PubChem BioAssay AID1159580 (chemical genetic matrix, 2015)
About 2,000 (36%) of roughly 5,500 compounds were called active. Roughly 18% stayed inconclusive and do not appear here. Rule as the data show it: active = normalized growth mostly below about 0.91 (no sharp cut-off); inconclusive = no clear call, values can overlap the other calls; inactive = mostly above about 0.92. This is one part of the list.

Assay: chemical genetic growth profiling, strain panel (AID 1159580);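 also: tested at 20 µM; growth read once vehicle control cultures reached saturation at 30 °C; 1 = growth at the plate median or of vehicle wells; lower values mean less growth of the strain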
Conditions: growth OD

Measured: normalized growth

O=C1c2ccccc2C(=O)N1CN1CCC(O)(c2ccc(Cl)cc2)CC1
inactive: S. cerevisiae deletion strains, locus YAL013W, strain DEP1, hits give low values 0.975 | S. cerevisiae deletion strains, locus YBR229C, strain ROT2, hits give low values 0.982 | S. cerevisiae deletion strains, locus YDL101C, strain DUN1, hits give low values 0.988 | S. cerevisiae deletion strains, locus YDL134C, strain PPH21, hits give low values 1.01 | S. cerevisiae deletion strains, locus YDR150W, strain NUM1, hits give low values 1.01 | S. cerevisiae deletion strains, locus YEL061C, strain CIN8, hits give low values 0.991 | S. cerevisiae deletion strains, locus YGR078C, strain PAC10, hits give low values 0.981 | S. cerevisiae deletion strains, locus YGR229C, strain SMI1, hits give low values 0.999 | S. cerevisiae deletion strains, locus YHR030C, strain SLT2, hits give low values 0.953 | S. cerevisiae deletion strains, locus YHR087W, strain rtc3, hits give low values 0.99 | S. cerevisiae deletion strains, locus YJR043C, strain POL32, hits give low values 0.966 | S. cerevisiae deletion strains, locus YJR075W, strain HOC1, hits give low values 0.987 | S. cerevisiae deletion strains, locus YKL190W, strain CNB1, hits give low values 1.01 | S. cerevisiae deletion strains, locus YLR039C, strain RIC1, hits give low values 0.988 | S. cerevisiae deletion strains, locus YLR058C, strain SHM2 (second series), hits give low values 0.978 | S. cerevisiae deletion strains, locus YLR085C, strain ARP6, hits give low values 1.06 | S. cerevisiae deletion strains, locus YLR262C, strain YPT6, hits give low values 0.93 | S. cerevisiae deletion strains, locus YML094W, strain GIM5, hits give low values 1.02 | S. cerevisiae deletion strains, locus YMR219W, strain ESC1, hits give low values 0.993 | S. cerevisiae deletion strains, locus YMR263W, strain SAP30, hits give low values 0.926 | S. cerevisiae deletion strains, locus YNL128W, strain TEP1, hits give low values 0.987 | S. cerevisiae deletion strains, locus YNL153C, strain GIM3, hits give low values 1.02 | S. cerevisiae deletion strains, locus YNL298W, strain CLA4 (second series), hits give low values 0.974 | S. cerevisiae deletion strains, locus YNL322C, strain KRE1, hits give low values 0.985 | S. cerevisiae deletion strains, locus YNR030W, strain Alg12, hits give low values 0.991 | S. cerevisiae deletion strains, locus YPL055C, strain LGE1, hits give low values 0.947 | S. cerevisiae deletion strains, locus YPL241C, strain CIN2, hits give low values 1.01 | S. cerevisiae deletion strains, locus YPR135W, strain CTF4, hits give low values 0.94 | S. cerevisiae strains, strain wild type, hits give low values 0.992
